# Measured values from PubChem BioAssay (NCATS).
# Inconclusive results are not listed. A call without a number means that no potency is given here. Active and inactive are the calls of the source. Calls come from the whole dose curve; as a rule, active = well fitted inhibition curve with a large enough effect; inconclusive = small, poorly fitted or top-dose-only effect; inactive = no such curve, though single readings can be large or run the other way.
# Assay: NS1 protein of Zika virus - qHTS assay to identify small molecule inhibitors in human HEK 293 cells (AID 1347053); note: nearly all actives have a fitted effect of over 55% in size
# Details: HEK293 ZIKV MR766 infection, NS1 TR-FRET, 24 h; series mostly up to 46.1 µM
# Summary of the method: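 Inhibition of NS1 expression was scored in HEK 293 cells given compound 1 h ahead of MR766 virus (MOI = 0.5). Following 24 h at 37 C, two anti-NS1 antibodies generated a TR-FRET signal, scaled between uninfected and infected controls.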
row,SMILES,Potency
1,OC(CCN1CCCCC1)(c1ccccc1)c1ccccc1,inactive
2,CC(=O)Oc1ccc2c(c1)CC[C@@H]1[C@@H]2CC[C@]2(C)[C@@H](O)CC[C@@H]12,inactive
3,CC1(C)O[C@@H]2C[C@H]3[C@@H]4C[C@H](F)C5=CC(=O)CC[C@]5(C)[C@H]4[C@@H](O)C[C@]3(C)[C@]2(C(=O)CO)O1,inactive
4,CC(=O)OCC(=O)[C@@]1(O)CC[C@H]2[C@@H]3CCC4=CC(=O)C=C[C@]4(C)[C@H]3[C@@H](O)C[C@@]21C,inactive
5,COc1ccc(/C=C/C(=O)c2ccc(OC)cc2OC)cc1,inactive
6,N[C@H](Cc1c[nH]c2ccccc12)C(=O)O,inactive
7,CCOC(=O)/C=C(C)/C=C/C=C(C)/C=C/c1c(C)cc(OC)c(C)c1C,inactive
8,Cc1onc(-c2c(Cl)cccc2Cl)c1C(=O)N[C@@H]1C(=O)N2[C@@H]1SC(C)(C)[C@@H]2C(=O)O,inactive
9,O=C1c2ccccc2C(=O)C1c1ccccc1,inactive
10,C/C=C(/C(=C/C)c1ccc(O)cc1)c1ccc(O)cc1,inactive
11,CN1C(CCl)Nc2cc(Cl)c(S(N)(=O)=O)cc2S1(=O)=O (centres undefined),inactive
12,CN1CCC[C@@H]1c1cccnc1,inactive
13,CCCCCCCCCCCCCCNCCO,inactive
14,Nc1ccc(C(=O)O)cc1,inactive
